# Source: paper PMC11995724, “Antibiotic target discovery by integrated phenotypic and activity-based profiling of electrophilic fragments” (Cell chemical biology, 2025)
# Among all 3,200 compounds or so, about 75 (2%) showed an effect of 50% or more. Only a selection was taken, and strong results are over-represented in it overall.
# Test system: T1, S. aureus MSSA476
# T1 construct: MSSA476
# Set-up: species or system S. aureus MSSA476 (TSB) or V. cholerae SAD30 (LB); 384-well bacterial growth screen at 25 uM, OD600 relative to DMSO control
# Conditions: relative growth, OD600, TSB; 25 µM; inhibitor
row,Structure (SMILES),% of control remaining [%]
1,"CCN(CC)C(=O)c1ccc(NC(=O)CCl)cc1 [4-C05, 4-(2-chloroacetamido)-N,N-diethylbenzamide]",84.9929
2,"O=C1C=CC(=O)N1c1ccccc1Sc1ccccc1 [10-K12, 1-[2-(phenylsulfanyl)phenyl]-2,5-dihydro-1H-pyrrole-2,5-dione]",129.063
3,"O=C(CCl)N(Cc1ccc(Cl)c([N+](=O)[O-])c1)c1ccccc1 [6-H06, 2-chloro-N-[(4-chloro-3-nitrophenyl)methyl]-N-phenylacetamide]",8.195
4,"CC(=O)NCCc1cc(C(=O)CCl)ccc1F [10-O05, N-{2-[5-(2-chloroacetyl)-2-fluorophenyl]ethyl}acetamide]",128.438
5,"COc1ccc(OC)c(-c2csc(NC(=O)CCl)n2)c1 [4-H12, 2-chloro-N-[4-(2,5-dimethoxyphenyl)-1,3-thiazol-2-yl]acetamide]",86.8985
6,"CC(=O)NCc1ccc(C2CCCN2C(=O)CCl)o1 (centres unmarked) [5-P13, N-({5-[1-(2-chloroacetyl)pyrrolidin-2-yl]furan-2-yl}methyl)acetamide]",100.182
7,"CC(=O)c1ccccc1NC(=O)C(C)Cl (centres unmarked) [5-O19, N-(2-acetylphenyl)-2-chloropropanamide]",103.825
8,"Cc1csc(-n2c(C)cc(C(=O)CCl)c2C)n1 [10-G05, 2-chloro-1-[2,5-dimethyl-1-(4-methyl-1,3-thiazol-2-yl)-1H-pyrrol-3-yl]ethan-1-one]",121.563
9,"CC(Cl)C(=O)N1CCCN(C(=O)c2cc(Cl)cn2C)CC1 (centres unmarked) [7-N07, 2-chloro-1-[4-(4-chloro-1-methyl-1H-pyrrole-2-carbonyl)-1,4-diazepan-1-yl]propan-1-one]",91.6797
10,"CCOc1ccc(N2C(=O)C=CC2=O)cc1 [10-A14, 1-(4-ethoxyphenyl)-2,5-dihydro-1H-pyrrole-2,5-dione]",141.563
11,"COc1ccc(C2=NN(C(=O)CCl)C(c3cccc(C)c3)C2)cc1 (centres unmarked) [4-G20, 2-chloro-1-[3-(4-methoxyphenyl)-5-(3-methylphenyl)-4,5-dihydro-1H-pyrazol-1-yl]ethan-1-one]",10.2906
12,"CCOc1ccc(C(=O)CCl)cc1 [10-F12, 2-chloro-1-(4-ethoxyphenyl)ethan-1-one]",0.3125
13,"O=C(CCl)c1ccc2[nH]c(=O)[nH]c2c1 [10-I14, 5-(2-chloroacetyl)-2,3-dihydro-1H-1,3-benzodiazol-2-one]",100.313
14,"Cc1cc(C(=O)CCl)c(C)n1CCc1cccs1 [10-F16, 2-chloro-1-{2,5-dimethyl-1-[2-(thiophen-2-yl)ethyl]-1H-pyrrol-3-yl}ethan-1-one]",20.3125
15,"O=C1C=CC(=O)N1c1ccccc1F [10-D17, 1-(2-fluorophenyl)-2,5-dihydro-1H-pyrrole-2,5-dione]",118.75
16,"O=C(CCl)N1N=C(c2cccc(F)c2)CC1c1cccs1 (centres unmarked) [4-E22, 2-chloro-1-[3-(3-fluorophenyl)-5-(thiophen-2-yl)-4,5-dihydro-1H-pyrazol-1-yl]ethan-1-one]",121.582
17,"C=CC(=O)NCC1=NOCC1 [3-G16, N-[(4,5-dihydro-1,2-oxazol-3-yl)methyl]prop-2-enamide]",95.7771
18,"O=C(CCl)N1c2ccccc2SCC1c1ccccc1 (stereo not drawn) [4-M18, 2-chloro-1-(3-phenyl-3,4-dihydro-2H-1,4-benzothiazin-4-yl)ethan-1-one]",9.528
19,"CCC(NC(=O)CCl)c1c(C)noc1C (centres unmarked) [7-D03, 2-chloro-N-[1-(3,5-dimethyl-1,2-oxazol-4-yl)propyl]acetamide]",95.4474
20,"CC(Cl)C(=O)Nc1ccc(Cl)cc1Cl (centres unmarked) [4-L17, 2-chloro-N-(2,4-dichlorophenyl)propanamide]",92.9967
21,"Cc1nn(C)c(C)c1NC(=O)C(C)Cl (centres unmarked) [6-C07, 2-chloro-N-(1,3,5-trimethyl-1H-pyrazol-4-yl)propanamide]",84.6829
22,"COc1cc(NC(=O)C(C)Cl)cc(OC)c1 (centres unmarked) [4-I04, 2-chloro-N-(3,5-dimethoxyphenyl)propanamide]",105.574
23,"CC(c1ccc(C(F)(F)F)cc1F)N(C)C(=O)CCl (stereo not drawn) [7-P18, 2-chloro-N-{1-[2-fluoro-4-(trifluoromethyl)phenyl]ethyl}-N-methylacetamide]",94.5055
24,"CC(C)N(c1ccccc1)c1ccc(NC(=O)CCl)cc1 [6-I17, 2-chloro-N-{4-[phenyl(propan-2-yl)amino]phenyl}acetamide]",116.78

row,Structure (SMILES),% of control remaining [%]
1,"CC(C)Oc1ccccc1C=C(C#N)C(=O)Nc1ccc(Cl)cc1 [9-L20, N-(4-chlorophenyl)-2-cyano-3-[2-(propan-2-yloxy)phenyl]prop-2-enamide]",108.464
2,"CC(C)NC(=O)C(C#N)=Cc1cccc2ccccc12 [8-P06, 2-cyano-3-(naphthalen-1-yl)-N-(propan-2-yl)prop-2-enamide]",127.801
3,"C=CC(=O)NC(Cn1cncn1)c1ccccc1 (stereo not drawn) [3-F17, N-[1-phenyl-2-(1H-1,2,4-triazol-1-yl)ethyl]prop-2-enamide]",118.415
4,"CCCc1ccc(C(=O)CCl)cc1 [10-C04, 2-chloro-1-(4-propylphenyl)ethan-1-one]",134.375
5,"O=C1C=CC(=O)N1c1cc(C(F)(F)F)ccc1Cl [10-G09, 1-[2-chloro-5-(trifluoromethyl)phenyl]-2,5-dihydro-1H-pyrrole-2,5-dione]",133.75
6,"Cc1cc(C(=O)C(C)Cl)c(C)n1-c1ccc(OC(F)F)cc1 (centres unmarked) [10-E10, 2-chloro-1-{1-[4-(difluoromethoxy)phenyl]-2,5-dimethyl-1H-pyrrol-3-yl}propan-1-one]",125.938
7,"C=CC(=O)N(C)c1ccccc1C(=O)NC [2-O18, N-methyl-2-(N-methylprop-2-enamido)benzamide]",115.231
8,"O=C(CCl)NC1CC(=O)N(c2cccc(C(F)(F)F)c2)C1 (centres unmarked) [5-E09, 2-chloro-N-{5-oxo-1-[3-(trifluoromethyl)phenyl]pyrrolidin-3-yl}acetamide]",113.661
9,"O=C(O)c1csc(C(=O)CCl)c1 [10-E22, 5-(2-chloroacetyl)thiophene-3-carboxylic acid]",88.4375
10,"CCN(CC(=O)NC1CCS(=O)(=O)C1)C(=O)CCl (centres unmarked) [4-I19, 2-chloro-N-{[(1,1-dioxo-1lambda6-thiolan-3-yl)carbamoyl]methyl}-N-ethylacetamide]",127.68
11,"O=C(CCl)N1c2ccccc2Sc2ccc(Cl)cc21 [4-N07, 2-chloro-1-(2-chloro-10H-phenothiazin-10-yl)ethan-1-one]",3.049
12,"Cc1cc(C(=O)CCl)c(C)n1Cc1cccs1 [10-D03, 2-chloro-1-{2,5-dimethyl-1-[(thiophen-2-yl)methyl]-1H-pyrrol-3-yl}ethan-1-one]",122.5
13,"C=CC(=O)Nc1cc(-c2ccco2)nn1C(C)(C)C [1-K19, N-[1-tert-butyl-3-(furan-2-yl)-1H-pyrazol-5-yl]prop-2-enamide]",129.407
14,"N#CC(=Cc1ccc([N+](=O)[O-])o1)C(=O)NCc1ccco1 [8-I17, 2-cyano-N-[(furan-2-yl)methyl]-3-(5-nitrofuran-2-yl)prop-2-enamide]",-0.6639
15,"O=C(CCl)c1cn(-c2cccc(C(F)(F)F)c2)nn1 [10-C09, 2-chloro-1-{1-[3-(trifluoromethyl)phenyl]-1H-1,2,3-triazol-4-yl}ethan-1-one]",-0.3125
16,"c1ccc(CSSCc2ccccc2)cc1 [10-O21, [(benzyldisulfanyl)methyl]benzene]",113.125
17,"O=C(CCl)c1ccc(Cl)c(Cl)c1 [10-L16, 2-chloro-1-(3,4-dichlorophenyl)ethan-1-one]",5
18,"Cl.O=C(CCl)NC1CCN(Cc2ccccc2)CC1 [5-E19, N-(1-benzylpiperidin-4-yl)-2-chloroacetamide hydrochloride]",109.654
19,"O=C(CCl)c1sccc1Cl [10-K11, 2-chloro-1-(3-chlorothiophen-2-yl)ethan-1-one]",10.3125
20,"O=C(CCl)N1CCCSc2ccccc21 [4-E16, 2-chloro-1-(2,3,4,5-tetrahydro-1,5-benzothiazepin-5-yl)ethan-1-one]",116.627
21,"O=C(CCl)NCC(=O)Nc1nccs1 [5-G22, 2-chloro-N-{[(1,3-thiazol-2-yl)carbamoyl]methyl}acetamide]",86.3388
22,"CC(Cl)C(=O)NC(C)c1ccc(C(F)(F)F)nc1Cl (centres unmarked) [7-G09, 2-chloro-N-{1-[2-chloro-6-(trifluoromethyl)pyridin-3-yl]ethyl}propanamide]",111.774
23,"C/C(O)=C(\C#N)C(=O)Nc1ccc(-c2ccccc2Cl)cc1 [9-P22, (2Z)-N-{2'-chloro-[1,1'-biphenyl]-4-yl}-2-cyano-3-hydroxybut-2-enamide]",50.9363
